Inconclusive results are not listed. Calls of active or inactive are those of the source. Calls follow the shape of the dose curve; as a rule, active = well fitted curve in the direction sought with a large enough effect; inconclusive = small, poorly fitted or top-dose-only effect, or another doubt; inactive = no such curve, though single readings can be large; an effect the other way counts as inactive or inconclusive. Residues, ends and D or L forms follow the SMILES beside them. *: point of attachment. Cbz = O=C(OCc1ccccc1)*
% is scaled to controls: 0 for no effect and ±100 for the full control effect; potency is read from the fitted curve at half-maximal effect.

The first experiment has as its system Tov112D. Kind of experiment: Primary qHTS to identify gynecologic anti-cancer compounds using libraries of approved drugs and bioactive compounds (AID 1345084). Also: nearly all actives have a fitted effect of over 55% in size. Conditions: Gynecologic cancer cell panel viability, ATPlite luminescence, 48 h; series mostly up to 57.5 µM; activity change, negative = cytotoxicity: at the top concentration. A digest of the protocol: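 Cells, 1,000 per well, plated 16 h, then exposed 48 h at 37 C to compounds. Viability by ATPlite luminescence after 15 min at room temperature.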
Consider `CC(C)c1cc(C(C)C)c(CC(=O)NS(=O)(=O)Oc2c(C(C)C)cccc2C(C)C)c(C(C)C)c1`, for which the “activity change, negative = cytotoxicity” value is -3.65% (inactive).

For `COc1ccc(S(=O)(=O)Nc2cccnc2Nc2ccc(O)cc2)cc1`, the Potency is 1.78 µM (active). For the compound `Cc1cnc(Nc2ccc(CN3CCOCC3)cc2)nc1Nc1cccc(S(=O)(=O)NC(C)(C)C)c1`, the Potency was 5.01 µM (active). In the case of `CCCCOc1ccc(C(=O)Nc2ccc(F)cc2F)cc1`, the “activity change, negative = cytotoxicity” value is 7.26% (inactive). Regarding `N#Cc1c(C2CCNCC2)cc(-c2c(O)cccc2OCC2CC2)nc1N`, the “activity change, negative = cytotoxicity” value was -28.5% (inactive).

System in another experiment: not listed separately
Kind of experiment: Drug repurposing screens with cells derived from glioblastoma tumor samples (AID 1345199). Also: nearly all actives have a fitted effect of over 40% in size. Conditions: GBM patient neurospheres viability, ATP luminescence, 48 h; Potency: tumour line A; series mostly up to 46.1 µM; activity, negative = cell killing: at the top concentration. The method, boiled down:
(§1)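 Primary testing used CD133+ neurospheres from four GBM patients, seven concentrations, 48 h exposure and ATP-based viability; confirmation added three slower-growing patient lines.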
As for `Nc1ccn(C[C@@H](CO)OCP(=O)(O)O)c(=O)n1`, the Potency result was “inactive”. Same read-out and setting: then `Cc1onc(-c2ccccc2)c1C(=O)N[C@@H]1C(=O)N2[C@@H](C(=O)O)C(C)(C)S[C@@H]12`, with “inactive”; and `C[C@H]1C[C@H]2[C@@H]3CCC4=CC(=O)C=C[C@]4(C)[C@@H]3C(=O)C[C@]2(C)[C@@]1(O)C(=O)CO`, with “inactive”; and `O=C(O)C(=O)Nc1cccc(C2=NN=N[N]2)c1`, with “inactive”. Turning to `COC1=C(OC)C(=O)C(CC=C(C)CCC=C(C)CCC=C(C)CCC=C(C)CCC=C(C)CCC=C(C)CCC=C(C)CCC=C(C)CCC=C(C)CCC=C(C)C)=C(C)C1=O`, the Potency result was “inactive”.

For the compound `CC1(C)[C@H](O[C@H]2O[C@H](C(=O)O)[C@@H](O)[C@H](O)[C@H]2O[C@@H]2O[C@H](C(=O)O)[C@@H](O)[C@H](O)[C@H]2O)CC[C@@]2(C)[C@H]1CC[C@]1(C)[C@H]2C(=O)C=C2[C@H]3C[C@@](C)(C(=O)O)CC[C@]3(C)CC[C@]21C`, the Potency result was “inactive”.

In the case of `O=C1c2c(O)cccc2[C@@H]([C@@H]2O[C@H](CO)[C@@H](O)[C@H](O)[C@H]2O)c2cc(CO)cc(O)c21`, the Potency result is “inactive”. Still for that read-out and setting: to `CCCCCCCCCCCCCCCC(=O)OC[C@@H](NC(=O)C(Cl)Cl)[C@H](O)c1ccc([N+](=O)[O-])cc1` belongs “inactive”.

The next experiment relates to astro. Described as above. As to conditions: viability, ATP luminescence, 48 h; series mostly up to 45.9 µM; activity, negative = cell killing: at the top concentration. A digest of the protocol: as §1
Consider `Nc1ccn(C[C@@H](CO)OCP(=O)(O)O)c(=O)n1`, for which the “activity, negative = cell killing” value was -6.73% (inactive).

On to `C#CCC(Cc1cnc2nc(N)nc(N)c2n1)c1ccc(C(=O)N[C@@H](CCC(=O)O)C(=O)O)cc1` (stereo not given in full), for which the “activity, negative = cell killing” value is -21.2% (inactive). Same read-out and setting: then `Cc1onc(-c2ccccc2)c1C(=O)N[C@@H]1C(=O)N2[C@@H](C(=O)O)C(C)(C)S[C@@H]12`, with -7.67% (inactive).

On to `CC(C)N1[N]C(=C2C=c3cc(O)ccc3=N2)c2c(N)ncnc21`, for which the Potency was 3.55 µM (active). In the case of `CCCCCCCN(CC)CCCC(O)c1ccc(NS(C)(=O)=O)cc1` (stereo not given), the “activity, negative = cell killing” value is -19.2% (inactive). As for `C[C@H]1C[C@H]2[C@@H]3CCC4=CC(=O)C=C[C@]4(C)[C@@H]3C(=O)C[C@]2(C)[C@@]1(O)C(=O)CO`, the “activity, negative = cell killing” value was 2.41% (inactive). `O=C(O)C(=O)Nc1cccc(C2=NN=N[N]2)c1`: the “activity, negative = cell killing” value was -10.4% (inactive). Still for that read-out and setting: then `COC1=C(OC)C(=O)C(CC=C(C)CCC=C(C)CCC=C(C)CCC=C(C)CCC=C(C)CCC=C(C)CCC=C(C)CCC=C(C)CCC=C(C)CCC=C(C)C)=C(C)C1=O`, with -6.51% (inactive). Same read-out and setting: then `CC1(C)[C@H](O[C@H]2O[C@H](C(=O)O)[C@@H](O)[C@H](O)[C@H]2O[C@@H]2O[C@H](C(=O)O)[C@@H](O)[C@H](O)[C@H]2O)CC[C@@]2(C)[C@H]1CC[C@]1(C)[C@H]2C(=O)C=C2[C@H]3C[C@@](C)(C(=O)O)CC[C@]3(C)CC[C@]21C`, with -2.25% (inactive); and `O=C1c2c(O)cccc2[C@@H]([C@@H]2O[C@H](CO)[C@@H](O)[C@H](O)[C@H]2O)c2cc(CO)cc(O)c21`, with -6.76% (inactive); and `CCCCCCCCCCCCCCCC(=O)OC[C@@H](NC(=O)C(Cl)Cl)[C@H](O)c1ccc([N+](=O)[O-])cc1`, with -10.1% (inactive).

System in another experiment: not listed separately
Kind of experiment: qHTS assay to identify inhibitors of the type 1 interferon - major histocompatibility complex class I in skeletal muscle: Counter screen cell viability and HiBit confirmation (AID 1347412). Also: nearly all actives have a fitted effect of over 60% in size. As to conditions: iHSKM muscle cells + IFN-b, HiBiT or CellTiter-Glo, 24 h; Potency: HiBiT; Viability, at 45.9 µM (top of the series); activity change, negative = inhibition: at the top concentration. The method, boiled down: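 Myoblasts (C25cl48, HLA-B HiBiT) seeded in medium without dexamethasone, IFN-b 4 ng/ml added except unstimulated columns; 1 hr later compounds pinned (12-pt 1:3, top 46 uM final). Incubated 24 hrs, lysed 10 min, luminescence measured.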
Take `Cc1cc(Nc2ncc3c(n2)N(C)C(=O)N(c2cc(NC(=O)c4cccc(C(F)(F)F)c4)ccc2C)C3)n(C)n1`: the Potency is 0.883 µM (active). Take `CC(C)c1cc(C(C)C)c(CC(=O)NS(=O)(=O)Oc2c(C(C)C)cccc2C(C)C)c(C(C)C)c1`: the “activity change, negative = inhibition” value is -16.8% (inactive). With `Cc1cnc(Nc2ccc(N3CCN(C)CC3)cc2)nc1Nc1cccc(S(=O)(=O)NC(C)(C)C)c1`, the Potency was 2.79 µM (active). Still for that read-out and setting: to `CCS(=O)(=O)Nc1ccc2[nH]c(O)c(C(=Nc3ccc(CN4CCCCC4)cc3)c3ccccc3)c2c1` belongs 0.625 µM (active); to `Cc1cnc(Nc2ccc(CN3CCOCC3)cc2)nc1Nc1cccc(S(=O)(=O)NC(C)(C)C)c1`, 8.83 µM (active). Same read-out and setting: to `Cc1ccc2nc(NCCN)c3ncc(C)n3c2c1` belongs 3.13 µM (active). On to `CC(C)c1cnn2c(NCc3ccccc3)cc(NCCCCCCN)nc12`, for which the Potency result is “inactive”. Same read-out and setting: then `Cc1cnc(NC(=O)Nc2cc(Br)c(C)cc2OC[C@@H]2CNCCO2)cn1`, with “inactive”; and `CCc1ccc(C(=O)Nc2cc(CN3CCN(C)CC3)cc(C(F)(F)F)c2)cc1C#Cc1cnc2ccnn2c1`, with 24.9 µM (active). Consider `N#Cc1c(C2CCNCC2)cc(-c2c(O)cccc2OCC2CC2)nc1N`, for which the “activity change, negative = inhibition” value was -7.5% (inactive).

As to `COC[C@H](NC(=O)c1cnc(C)s1)C(=O)N[C@@H](COC)C(=O)N[C@@H](Cc1ccccc1)C(=O)[C@@]1(C)CO1`, the Potency is 0.198 µM (active). The same measure, in the same setting: to `Cn1cc(CNCC2CCN(c3ncc(C(=O)NO)cn3)CC2)c2ccccc21` belongs 0.157 µM (active); to `CC(C)C[C@H](NC(=O)[C@@H](NC(=O)c1cccc(-c2ccccc2)n1)[C@@H](C)O)B(O)O`, 0.0557 µM (active). `COc1cc(O)c2c(c1)C1OC1C[C@H](O)[C@H](O)C(=O)C=CC[C@H](C)OC2=O` (stereo not given in full): the Potency was 8.83 µM (active). The same measure, in the same setting: to `CN(C)CCN1C(=O)c2cccc3cc(N)cc(c23)C1=O` belongs 8.83 µM (active); to `CC(C)C[C@@H](C=O)NC(=O)[C@H](CC(C)C)NC(=O)[C@H](CC(C)C)NC(=O)OCc1ccccc1` (Cbz-Leu-Leu-Leu-aldehyde), 6.25 µM (active).

Values taken from PubChem BioAssay (NCATS).
